The source of these data is PubChem BioAssay AID449762 (Southern Research Specialized Biocontainment Screening …, 2010).

Values joined by “and” are separate entries in the source; they are usually repeats but may differ in a detail not shown here. Equal values may be shown once. Among all 330,000 compounds or so, about 1,900 (0.58%) were called active. Roughly 4% stayed inconclusive and do not appear here. A selection follows. Measured potencies and affinities stand elsewhere. A number with no mark means an inactive call. Cut-off read from the data, not from the text of the source: inconclusive = inhibition above about 70% without an active follow-up result; inactive = below that.

One may read the inhibition as the drop in the measured response relative to a control, in per cent.

This assay in a line: M. tuberculosis growth inhibition, HTS (AID 449762).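 Note: bacterial growth assessed after seven days of incubation.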 The following applies: M. tuberculosis H37Rv growth inhibition, 7H9 media; at 25 µM; active compounds read high.
For the compound `O=C(COc1ccc(F)cc1)NNC(=O)c1cc2ccccc2oc1=O`, the inhibition is -1.43%.
Regarding `O=C(COc1ccccc1)NNC(=O)c1cc2ccccc2oc1=O`, the inhibition is -4.55%.
As for `CCOc1cc(N2CCOCC2)c(OCC)cc1NC(=O)c1ccc(OC)c(S(=O)(=O)N2CCOCC2)c1`, the inhibition was -2.5%.
In the case of `Cc1c(NS(=O)(=O)c2cccc(C(=O)NCc3ccc(Cl)cc3)c2)c(=O)n(-c2ccccc2)n1C`, the inhibition was -7.86%.
For the compound `CCOC(=O)c1csc(N)n1`, the inhibition is -3.93%.
Regarding `CCOC(=O)c1csc(-c2ccc(OC)c(OC)c2)n1`, the inhibition was 6.33%.
Next, `O=C(Nc1cccc(Cl)c1)NC1CC2CCC(C1)N2Cc1cccs1` (configuration not stated): -7%.
With `CCOc1ccc(-c2c[n+]3c(n2-c2ccccc2)CCCCC3)cc1`, the inhibition was -9.73%.
Regarding `CCOc1ccc(-n2c(-c3ccccc3)c[n+]3c2CCCCC3)cc1`, the inhibition is -7.91%.
On to `Cc1nc(NC(=O)COC(=O)C2CC2C)c(Cl)cc1Cl` (configuration not stated), for which the inhibition is -3.52%.
`Cc1ccccc1Nc1nc(N)nc(COC(=O)c2ccco2)n1`: the inhibition is 10.5%.
Consider `Cc1ccccc1Nc1nc(N)nc(COC(=O)c2ccccc2)n1`, for which the inhibition was -4.25%.
In the case of `CC1CN(c2ccc([N+](=O)[O-])c(NCCOc3ccccc3)c2)CC(C)N1` (configuration not stated), the inhibition is 18.3%.
Turning to `CC1CN(c2ccc([N+](=O)[O-])c(NCCOc3ccccc3)c2)CCN1` (configuration not stated), the inhibition was 22.7%.
For `O=C(NCc1ccc2c(c1)OCO2)c1c(F)c(F)c(F)c(F)c1F`, the inhibition is 4.75%.
Next, `O=C(NCCC1=CCCCC1)c1c(O)nc2ccccn2c1=O`: -7.18%.
Next, `Cc1csc2nc(O)c(C(=O)NCCC3=CCCCC3)c(=O)n12`: 49.8%; `Cc1csc2nc(O)c(C(=O)NCc3ccc4c(c3)OCO4)c(=O)n12`: 28.7%; `Cc1ccc(C)c(C(=O)n2cnnc2N)c1`: -9.61%.
Under `NC(=O)C1c2ccccc2Oc2ccccc21` stands -5.49%; under `Cc1cc(C)nc(N2CCCC(C(=O)NC(C)C)C2)n1` (configuration not stated), 0.18%; under `O=C(Nc1cc(Cl)ccc1Cl)c1ccco1`, -6.05%.
On to `O=C(NC(NC(=S)Nc1cc(Cl)ccc1Cl)C(Cl)(Cl)Cl)c1ccco1` (configuration not stated), for which the inhibition is 11.3%.
`COc1ccc(NC(=O)Nc2ccc3c(c2)C(=O)N([C@H](C)CO)C[C@H](C)[C@@H](CN(C)S(=O)(=O)c2cccs2)O3)cc1`: the inhibition was 2.72%.
Consider `C[C@H](CO)N1C[C@H](C)[C@@H](CN(C)S(=O)(=O)c2cccs2)Oc2ccc(NC(=O)Nc3ccccc3)cc2C1=O`, for which the inhibition is -4.72%.
`CCCc1nc2nc(C)c(NS(=O)(=O)c3ccc(Cl)cc3)c(=O)n2[nH]1`: the inhibition was -4.54%.
For `CC(C)=NNc1nc2c(c(=O)n(C)c(=O)n2C)n1CCc1ccccc1`, the inhibition is -14.4%.
As to `Cc1ccc(/C=C/S(=O)(=O)NCC(=O)OCC(=O)NCc2ccccc2)cc1`, the inhibition was 6.29%.
As for `Cc1ccc(/C=C/S(=O)(=O)NCC(=O)OCC(=O)Nc2ccc(C(N)=O)cc2)cc1`, the inhibition is -3.63%.
For `O=C(NC1CCSc2ccccc21)c1cc([N+](=O)[O-])ccc1N1CCOCC1` (configuration not stated), the inhibition was -4.07%.
With `Nc1nc(N)c(N=Nc2ccc(Cl)cc2)c(=O)[nH]1`, the inhibition is 3.75%.
Turning to `Nc1n[nH]c(N)c1N=Nc1ccc(Cl)cc1`, the inhibition is 0.26%.
Under `COc1cccc(NC(=O)CSc2ccc3nnc(-c4cccnc4)n3n2)c1` stands 6.73%; under `O=C(CN(Cc1ccc(F)cc1)C(=O)CNS(=O)(=O)c1ccc(Cl)cc1)NCC1CCCO1` (configuration not stated), -7.08%; under `CCN1CCN(CC(=O)N2N=C(c3cccs3)CC2c2ccc(C)cc2)C(=O)C1=O` (configuration not stated), 12.5%.
`CCC(=O)N1N=C(c2cccs2)CC1c1ccc(C)cc1` (configuration not stated): the inhibition was -0.72%.
As for `COc1ccccc1NC(=O)CCc1nnc2ccc(N3CCC4(CC3)OCCO4)nn12`, the inhibition is -1.86%.
Regarding `CN1C(=O)CSc2ccc(NC(=O)N3CCOCC3)cc21`, the inhibition was 8.66%.
Consider `CCC(=O)Oc1c(S(=O)(=O)c2ccc(C)cc2)c(C)nn1C(C)(C)C`, for which the inhibition is 11.5%.
Take `COc1ccc(Cc2nnc(SCC(=O)Nc3ccccc3C)n(N)c2=O)cc1`: the inhibition is -1.95%.
For `CCOc1ccc(Cc2nnc(SCC(=O)Nc3ccc(OC)cc3)n(N)c2=O)cc1`, the inhibition is 0.84%.
Under `N#Cc1c(N)n[nH]c1CCCN` stands 0.78%; under `Nc1c2ccccc2nc2ccccc12`, -8.85% and 58.8%; under `O=C(O)c1cc(Cl)nc2ccccc12`, 2.9%.
On to `CCCCOc1ccc(OCCNC(=O)C2CCCN2C(=O)Nc2ccccc2)cc1` (configuration not stated), for which the inhibition was 8.66%.
Take `COc1cc(C(=S)N2CCOCC2)cc(OC)c1OC(=O)c1ccc(C)cc1`: the inhibition is 8.19%.
In the case of `CCCc1nc2ccccc2c(C(=O)O)c1CC`, the inhibition was 2.61%.
In the case of `COc1cc2c(cc1OC)C1(Nc3c-2c(C)nn3-c2ccccc2)C(=O)Nc2ccccc21` (configuration not stated), the inhibition is 9.01%.
As to `COc1cc2c(cc1OC)C1(NCC2)C(=O)Nc2ccccc21` (configuration not stated), the inhibition is 4.39%.
Turning to `COC(=O)c1sc(-c2ccccc2)cc1NC(=O)c1cc(OC)cc(OC)c1`, the inhibition was 6.45%.
Consider `Cc1cccc(C)c1-n1c(C)nn(Cc2ccc([N+](=O)[O-])cc2)c1=O`, for which the inhibition was -15.4%.
With `C(=N\Nc1nc2ccccc2[nH]1)/c1ccc2c(c1)OCCO2`, the inhibition is 12.1%.
Next, `C(=N\Nc1ccccn1)/c1ccc2c(c1)OCCO2`: -4.47%; `O=C(NN1C(=O)NC2(CCCCC2)C1=O)c1ccc(-c2ccc([N+](=O)[O-])cc2)o1`: 4.8%; `CCOC(=O)C1CCCN(S(=O)(=O)c2cccc3cccnc23)C1` (configuration not stated): -4.82%.
As to `O=C1N(CCCCN2C(=O)C3(OCCO3)c3ccccc32)c2ccccc2C12OCCO2`, the inhibition is -3.23%.
Consider `O=C1N(CCCN2C(=O)C3(OCCO3)c3ccccc32)c2ccccc2C12OCCO2`, for which the inhibition was -3.19%.
Turning to `O=C1O[C@@H]([C@H](O)CO)C(O)=C1O`, the inhibition was -0.84%.
Regarding `Cn1c(C(=O)NCc2ccc3c(c2)OCO3)cc2sccc21`, the inhibition is 9.66%.
On to `CN1OC(c2ccccc2)=C(CO)C1c1ccccc1` (configuration not stated), for which the inhibition is -1.69%.
`COc1ccc(-c2c(-c3ccc(OC)c(C)c3O)n[nH]c2C)cc1`: the inhibition was 10.4%.
Next, `O=C(c1ccc(CSc2nc3ccncc3[nH]2)cc1)N1CCN(c2cccc(Cl)c2)CC1`: 60.3%.
As to `O=C(NCc1ccc(Cl)cc1)c1ccc(CSc2nc3ccncc3[nH]2)cc1`, the inhibition is 5.93%.
As to `O=C(c1ccco1)N1CCCC(c2nc3c(nnn3Cc3cccc(Cl)c3)c(=O)[nH]2)C1` (configuration not stated), the inhibition is -2.33%.
As for `C#CCCC(=O)c1ccccc1/C=[N+](\[O-])c1ccccc1`, the inhibition is -2.08%.
As for `CCOC(=O)c1ccc(Nc2ccc([N+](=O)[O-])cn2)cc1`, the inhibition is -5.22%.
For the compound `COc1cccc(-c2n[nH]c(=S)n2Cc2ccco2)c1`, the inhibition was 8.56%.
In the case of `COCc1c(C(=O)N/N=C(/C)c2cccs2)nnn1-c1nonc1N`, the inhibition was -8.26%.
Regarding `CCOc1ccc(NC(=O)CCC(=O)Nc2cc(OC)c(NC(=O)c3ccco3)cc2OC)cc1`, the inhibition is 20.8%.
Turning to `CCN1C(=O)[C@H]2[C@@H](c3ccc(-c4ccccc4)cc3)N[C@@](C)(C(=O)OC)[C@H]2C1=O`, the inhibition is 1.42%.
`COc1cc(CCC(C)=O)ccc1OC(=O)c1c(F)cccc1Cl`: the inhibition was 3.02%.
As for `COc1cc(/C=C/c2cc[n+](C)cc2)ccc1OCC(=O)Nc1ccccc1`, the inhibition is -0.02%.
For the compound `COc1ccc(NC(=O)COc2ccc(/C=C/c3cc[n+](C)cc3)cc2OC)cc1`, the inhibition was -3.55%.
As for `CCCCCCc1nc(C(N)=O)c2[nH]c(=O)n(-c3ccc(OC)cc3OC)c2n1`, the inhibition was 7.81%.
Under `Cc1cc(C)c(CN2CCC(n3nccc3NC(=O)C3CCOC3)CC2)cc1C` (configuration not stated) stands -0.02%; under `OC1(c2cccc(C(F)(F)F)c2)CCN(Cc2nnnn2CCc2ccccc2)CC1`, 1.32%; under `Cc1ccc(N2Cc3ccccc3C2=N)cc1[N+](=O)[O-]`, 2.11%.
Consider `COc1cc(NS(=O)(=O)c2ccc(OC)c(C)c2C)c(OC)cc1Cl`, for which the inhibition is -6.31%.
For `Cc1cccc(NC(=O)CSc2cccc3cccnc23)c1`, the inhibition was -1.29%.
`O=C(CSc1cccc2cccnc12)Nc1cccc(S(=O)(=O)N2CCOCC2)c1`: the inhibition is -4.53%.
`COc1ccc(NC(=O)CN(C)C(=O)c2cc(C)on2)cc1`: the inhibition was 2.44%.
As for `Cc1cc(C(=O)CSc2n[nH]c(N)n2)c(C)n1-c1cccc(F)c1`, the inhibition was -3.82%.
Under `COC(=O)c1ccc(-n2c(C)cc(C(=O)COC(=O)C3=COCCO3)c2C)cc1` stands 48.5%; under `Cc1c(Cl)cccc1NC(CC(=O)c1ccccc1)C(=O)OCC(=O)c1cccs1` (configuration not stated), -5.49%; under `O=C(CCC(=O)c1cccs1)OCC(=O)c1ccccc1`, 2.32%.
Next, `O=C(COC(=O)c1cccs1)c1ccc2c(c1)OCCO2`: -22.5%; `O=C(OCC(=O)c1cccs1)c1ccccc1`: -1.72%; `O=C(OCC(=O)c1ccc[nH]1)C1=COCCO1`: 18.8%.
`O=C(CC(Nc1ccccc1Cl)C(=O)OCC(=O)c1cccs1)c1ccccc1` (configuration not stated): the inhibition was 2.88%.
For the compound `COCCCn1c(SCC(=O)N2CCOCC2)nc2cc(Cl)ccc2c1=O`, the inhibition is -3.72%.
Next, `CCOC(=O)CNC(=S)N(Cc1ccccc1)Cc1cccs1`: 2.83%.
On to `O=C(CN(Cc1ccccc1Cl)C(=O)c1csnn1)NCCc1ccccc1`, for which the inhibition is 4.65%.
